# High-throughput results: PubChem BioAssay, National Center for Advancing Translational Sciences (NCATS)
# Most compounds without a hit are left out; they make up all but 3.8% or so of the library.
# IDH1 R132H inh: inhibitors of human mutant IDH1 R132H; O75874; IDH1-R132H enzyme, NADPH consumption, diaphorase/resazurin fluorescence; Potency, µM (titrated, usually from 76.6 µM), for inactives: at the highest dose activity change, negative = inhibition, most hits filed as inhibitors; 390,000 tested, 0.093% active; also: % is scaled to controls: 0 for no effect and ±100 for the full control effect; nearly all actives have a fitted effect of over 65% in size
# Target sequence (O75874 whole entry R132H, stated change not applied): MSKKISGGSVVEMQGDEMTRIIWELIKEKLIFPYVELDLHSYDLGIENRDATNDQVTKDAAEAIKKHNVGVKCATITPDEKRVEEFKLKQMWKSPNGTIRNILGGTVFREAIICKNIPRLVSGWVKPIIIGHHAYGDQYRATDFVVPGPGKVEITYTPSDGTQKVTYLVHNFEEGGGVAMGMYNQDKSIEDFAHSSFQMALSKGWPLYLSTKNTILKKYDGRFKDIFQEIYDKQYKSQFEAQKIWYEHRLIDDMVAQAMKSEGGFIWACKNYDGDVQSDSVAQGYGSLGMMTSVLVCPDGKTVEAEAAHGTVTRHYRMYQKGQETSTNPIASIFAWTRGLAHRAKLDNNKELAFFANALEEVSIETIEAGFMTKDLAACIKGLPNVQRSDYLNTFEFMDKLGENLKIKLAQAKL
#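 IDH1-R132H (0.5 ug/mL dispensed) in pH 7.5 Tris buffer was preincubated 30 min with compound, then given a substrate mix of 0.016 mM NADPH and 2 mM alpha-KG for 80 min at room temperature; remaining NADPH was read by diaphorase/resazurin fluorescence.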
# A549 viability: kills or reduces viability of A549 cells in Nrf2 counter-screen. A549 ARE-Fluc cells, CellTiter-Fluor viability, 18-24 h. 390,000 tested, 0.16% active. Potency, µM (titrated, usually from 46 µM), for inactives: top-dose activity change, negative = cytotoxicity, hits mostly inhibitors; also: % is scaled to controls: 0 for no effect and ±100 for the full control effect
#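 Cytotoxicity counterscreen: CellTiter-Fluor fluorescence was measured in A549 ARE_Fluc cells after 18-24 h of compound exposure in a concentration series. The subsequent BugLite luminescent read reports ARE-luciferase activity.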
# ELG1 repair inh: blocks ELG1-dependent DNA repair in HEK293T cells; HEK293T ELG1-luciferase reporter, luminescence, 16 h; DNA damage induced by 5-fluorouridine; Potency, µM (titrated, usually from 46.1 µM), inactives show at the highest dose activity change, negative = inhibition, most hits filed as inhibitors; 330,000 tested, 2.3% active; also: % is scaled to controls: 0 for no effect and ±100 for the full control effect; nearly all actives have a fitted effect of over 55% in size
#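 Step one: seed 2,000 cells per well. Step two: pin-transfer compound or DMSO alongside 5-fluorouridine. Step three: incubate 16 hr, 37 °C, 5% CO2. Step four: add ONE-Glo, wait 30 min, read luminescence.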
# Nrf2 activator: activators of Nrf2 (ARE) signaling; AREc32 ARE-luciferase reporter (MCF7-derived line), luminescence, 24 h; Potency, µM (highest dose often 46.1 µM), inactives show top-dose activation, most hits filed as activators; 410,000 tested, 0.31% active; also: % of control where 0% means no effect; nearly all actives have a fitted effect of over 65% in size
#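 Reporter line AREc32 (ARE-Fluc), seeded overnight in OPTI-MEM with 5% FBS; compound pin-transferred, 24 hr at 37 deg C, 5% CO2; luminescent read-out.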
# Nrf2 block: inhibitors of Nrf2 signaling | 360,000 tested, 2.1% active | A549 ARE-Fluc reporter, luciferase luminescence, 18-24 h | Potency, µM (top dose mostly 46 µM), for the others: at the highest dose activity change, negative = inhibition, actives largely listed as inhibitors | AID 504444; also: % is scaled to controls: 0 for no effect and ±100 for the full control effect; nearly all actives have a fitted effect of over 60% in size
#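 Nrf2 activity is the BugLite luminescence, read 15 min after reagent at room temperature, following CellTiter-Fluor cytotoxicity readout (30 min, 37C). Compound titrations were applied for 18-24 h to 5000 A549 ARE_Fluc cells/well in 5% FBS OPTI-MEM.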
# An asterisk follows results filed as active; ? = inconclusive; . = no result shown; [ ] = dose if it differs, or a comment. Calls follow the shape of the dose curve; as a rule, active = well fitted curve in the direction sought with a large enough effect; inconclusive = small, poorly fitted or top-dose-only effect, or another doubt; inactive = no such curve, though single readings can be large; an effect the other way counts as inactive or inconclusive. Potency is read from the fitted curve at half-maximal effect.
SMILES,IDH1 R132H inh,A549 viability,ELG1 repair inh,Nrf2 activator,Nrf2 block
Cc1onc(-c2ccccc2)c1C(=O)c1c[nH]c(C(=O)NCc2ccncc2)c1,6%,10%,13µM*,0%,-1%
COc1ccccc1CNC(=O)C1CCN(C2=NS(=O)(=O)C(c3ccc(C)c(C)c3)=C2C)CC1,-6%,-6%,.,0%,.
Cc1cccc2nc(-c3cccnc3)c(Nc3ccccc3)n12,0%,-4%,18µM*,3%,?
COCCn1c(SCC(=O)Nc2ccc(S(=O)(=O)N(C)C)cc2)nc2ccccc21,5%,-6%,15µM*,0%,-20%
O=C1N/C(=N\N=C\c2cccnc2)SC1Cc1ccc(SC(F)F)cc1 (stereo not drawn),3%,-21%,20%,0%,16µM*
CN(CCCS(=O)(=O)[O-])c1ccc(/C=C/c2ccc3ccccc3[n+]2C)cc1,-4%,-10%,4%,0%,-34%
CCn1cc(C(=O)NCc2ccc3c(c2)OCO3)c(=O)c2cc(S(=O)(=O)N(C)C)ccc21,6%,3%,16µM*,0%,2%
CCNc1nc(OC)nc(Oc2ccc(=O)[nH]n2)n1,-2%,-11%,.,-1%,0%
CCc1ccc(NC(=O)CN2C(=O)CC(c3ccccc3)Sc3ccccc32)cc1 (stereo not drawn),-5%,12%,.,0%,14%
CC(NC(=O)Nc1nnc(C(F)(F)F)s1)(C(F)(F)F)C(F)(F)F,7%,16µM*,5.2µM*,0%,5.2µM*
CCOC(=O)c1c(C)[nH]c(C(=O)COC(=O)C23CC4CC(CC(Cl)(C4)C2)C3)c1C,2%,.,12µM*,1%,?
Cc1cc2c(s1)c1cnn(Cc3cc(OC(F)(F)F)ccc3F)c(=O)c1n2C,.,1%,.,.,-3%
CCOC(=O)c1sc(NC(=O)c2nc3nc(C)cc(C(F)F)n3n2)c(C(=O)OC(C)C)c1C,10%,5%,.,-1%,12%
Cc1cc(C)cc(NC(=O)C(NS(=O)(=O)c2cccc3nsnc23)c2ccccc2)c1 (stereo not drawn),-1%,4%,.,1%,-3%
CCOc1ccc(S(=O)(=O)N2CCN(C(=O)CCOc3ccccc3C)CC2)cc1,1%,-16%,?,0%,16µM*
CC(=O)c1cccc(NC(=O)c2sc(-n3nc(C)c(Cc4ccc5c(c4)OCO5)c3C)nc2C)c1,9%,?,.,0%,9.2µM*
O=C1/C(=C/c2cccs2)SC(=S)N1c1ccccc1,0%,?,27%,2%,10µM*
C=CCOc1ccc(-c2nc3c(c(=O)[nH]c(=O)n3CCC)n2CCCC)cc1,-8%,-4%,0%,1%,-8%
Clc1cccc(Cl)c1C[n+]1ccc2ccccc2c1,8%,-3%,?,0%,6.5µM*
O=C(CSc1ccc(-c2cccs2)nn1)Nc1cccc(F)c1,0%,0%,.,7%,21µM*
O=C(Cn1nnc(-c2ccccc2)n1)Nc1cccc(S(=O)(=O)N2CCCC2)c1,8%,-5%,-9%,0%,16µM*
COc1ccc(C(=O)COC(=O)C(CCCCN2C(=O)C3C4C=CC(C4)C3C2=O)N2C(=O)C3C4C=CC(C4)C3C2=O)cc1 (stereo not drawn),5%,9%,5.8µM*,1%,22%
COc1ccc(-c2nn3c(-c4cc(-c5ccccc5)n[nH]4)nnc3s2)cc1,.,-16%,.,.,23µM*
CCCCOc1ccc(C(=O)Nc2ccc3c(c2)CCCN3S(=O)(=O)c2ccc(C)cc2)cc1,13%,-4%,.,0%,.
O=C(NCC1CCCO1)c1ccc2c(=O)n(CC3CCCO3)c(=S)[nH]c2c1 (stereo not drawn),-3%,1%,-23%,0%,0%
SMILES,IDH1 R132H inh,A549 viability,ELG1 repair inh,Nrf2 activator,Nrf2 block
CCCOC(=O)c1cccc(Nc2nc(-c3cccnc3)nc3ccccc23)c1,-1%,-5%,13µM*,-3%,?
O=C(CNc1ccc(C(F)(F)F)cc1)Nc1cccc(S(=O)(=O)N2CCCC2)c1,-3%,2%,-19%,0%,?
Cc1ccc(C)c(N2CCN(C(=O)CCc3nc(-c4ccccc4)no3)CC2)c1,8%,8%,4%,0%,?
CC1CCC2(CC1)NC(=O)N(Cc1cccc(C(F)(F)F)c1)C2=O (stereo not drawn),14%,-1%,?,7%,18µM*
CC1CC(C)(C)CC2(C1)NC(=O)N(CC(=O)N1CCN(Cc3ccc(C#N)cc3)CC1)C2=O (stereo not drawn),-1%,-14%,-6%,0%,1.8µM*
O=C(c1ccc(-n2cncn2)c([N+](=O)[O-])c1)N1CCN(S(=O)(=O)c2ccccc2F)CC1,2%,0%,2%,-1%,1%
O=C1CCc2cc([S+](=O)([O-])NC3CCOCC3)ccc2N1,.,0%,.,.,0%
CC(C)=CCC/C(C)=C/CNC(=O)C[C@H]1C[C@H](C(=O)N2CCOCC2)[C@@]2(C)c3[nH]c4cc(CCC(=O)N(C)C)ccc4c3CCN2C1=O,-1%[38.3 µM],-16%,?,7%,15µM*
O=C(c1cc(-c2cccc3ccccc23)nc2ccccc12)N1CCN(CCO)CC1,6%,1%,4.6µM*,-1%,?
O=C(CCn1c(=O)[nH]c2ccsc2c1=O)N1CCN(c2cccc(Cl)c2)CC1,5%,0%,-4%,0%,-16%
Cc1ccc(Cl)cc1N1CCN(C(=O)C2CCN(S(=O)(=O)c3c(C)nn(C)c3C)CC2)CC1,-11%,4%,18µM*,1%,?
CCCN(C(=O)Cn1ncc2c([nH]c3ccccc32)c1=O)c1ccc(F)cc1,13%,3%,.,-1%,-23%
c1ccc(-c2cn(-c3ccccc3)c3[n+]2CCS3)cc1,6%,-12%,4.6µM*,-1%,?
CC(C)(C)C(=O)N1CCN(c2ccc(NC(=O)c3ccc4c(c3)OCCO4)cc2)CC1,-9%,1%,16µM*,0%,?
CN(C)S(=O)(=O)c1cccc(NC(=O)c2ccccc2OCc2ccc(F)cc2)c1,4%,12%,21µM*,0%,-23%
Cc1ccc(NP(=O)(c2ccc(N(C)C)cc2NC(=O)c2cccs2)N2CCOCC2)cc1Cl (stereo not drawn),11%,-18%,16µM*,11%,-7%
CCC1Sc2ccc(S(=O)(=O)CCC(=O)Nc3cccc(Br)c3)cc2NC1=O (stereo not drawn),10%,-16%,-3%,0%,-31%
CC(/C=N/NC(=O)CSc1nc(C)cc(C)n1)=C\c1ccccc1,-4%,1%,-19%,1%,-28%
Cc1ccc(NS(=O)(=O)c2ccc3c(c2)C(=O)c2ccccc2C3=O)c(C)c1,-1%,2%,?,0%,-14%
C=CCn1c(SCC(=O)c2c(C)[nH]c3ccccc23)nnc1-c1ccncc1,6%,-1%,16%,-1%,1%
Nc1nc(-c2ccco2)nn1C(=O)c1ccccc1,2%,-7%,3%,0%,-14%
